According to PubChem BioAssay (EPA / NIEHS):
Active and inactive are the calls of the source. Rule for the calls: active = hit-call score of the fitted dose curve at least 0.9, where 1 is the maximum; inactive = score below 0.9.

Key:
Conditions in all cases: mRNA level, 48 h; actives raise or lower the signal
CYP4A11 (gene 1579) = experiment: LTEA_HepaRG_CYP4A11: Life Technologies and Expression Analysis (LTEA) Assay for CYP4A11 using HepaRG (AID 2283486)
Procedure, shortened: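 Readout is CYP4A11 transcript level by qRT-PCR, normalized to three housekeeping genes and fitted bidirectionally against 0.5% DMSO. Human HepaRG cells were treated 48 h, in duplicate, with an 8-point half-log series topping at 100 uM.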

[1] = read-out: Cytochrome P450 3A4 (Homo sapiens) (UniProt P08684); experiment: LTEA_HepaRG_CYP3A4: Life Technologies and Expression Analysis (LTEA) Assay for CYP3A4 using HepaRG (AID 2283487)
Procedure, shortened: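 Differentiated HepaRG cells in serum-free induction medium exposed in duplicate for 48 h to 8 half-log concentrations up to 100 uM in 0.5% DMSO. CYP3A4 mRNA measured by qRT-PCR normalized to ACTB, GAPDH and POLR2A; bidirectional fit versus DMSO.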

[2] = read-out: DNA damage-inducible transcript 3 (DDIT3), DDIT3 (gene 1649); experiment: LTEA_HepaRG_DDIT3: Life Technologies and Expression Analysis (LTEA) Assay for DNA damage-inducible transcript 3 (DDIT3) using HepaRG (AID 2283488)
Procedure, shortened: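 HepaRG cells, 48 h after plating, exposed 48 h in serum-free induction medium to 8 half-log concentrations up to 100 uM in 0.5% DMSO, in duplicate. DDIT3 mRNA measured by TaqMan qRT-PCR, normalized to ACTB, GAPDH and POLR2A. Fitted bidirectionally against DMSO.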

[3] = read-out: Pro-epidermal growth factor (Homo sapiens) (UniProt P01133); experiment: LTEA_HepaRG_EGF: Life Technologies and Expression Analysis (LTEA) Assay for Epidermal growth factor (EGF) using HepaRG (AID 2283489)
Procedure, shortened: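 EGF transcript measured by Fluidigm TaqMan qRT-PCR with three housekeeping genes for normalization, 48 h after dosing HepaRG cultures in duplicate (top 100 uM, half-log steps, 0.5% DMSO vehicle). Gain or loss relative to DMSO fitted.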

[4] = read-out: Early growth response protein 1 (EGR1) transcription factor, EGR1 (gene 1958); experiment: LTEA_HepaRG_EGR1: Life Technologies and Expression Analysis (LTEA) Assay for Early growth response protein 1 (EGR1) transcription factor using HepaRG (AID 2283490)
Procedure, shortened: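 Differentiated human HepaRG cells in serum-free induction medium were exposed in duplicate for 48 h to eight concentrations (top 100 uM, half-log steps) in 0.5% DMSO. EGR1 mRNA was quantified by qRT-PCR, normalized to ACTB, GAPDH and POLR2A, and fitted bidirectionally versus DMSO.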

[5] = read-out: Ezrin (EZR), EZR (gene 7430); experiment: LTEA_HepaRG_EZR: Life Technologies and Expression Analysis (LTEA) Assay for Ezrin (EZR) using HepaRG (AID 2283491)
Procedure, shortened: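 Differentiated human HepaRG cells, 48 h after plating, were exposed in serum-free induction medium for 48 hours to eight half-log concentrations up to 100 uM in 0.5% DMSO. EZR mRNA was measured by TaqMan qRT-PCR, normalized to ACTB, GAPDH and POLR2A, and fitted bidirectionally against DMSO.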

[6] = read-out: Cytochrome P450 3A7 (Homo sapiens) (UniProt P24462); experiment: LTEA_HepaRG_CYP3A7: Life Technologies and Expression Analysis (LTEA) Assay for CYP3A7 using HepaRG (AID 2283492)
Procedure, shortened: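 CYP3A7 transcript measured by qRT-PCR (ACTB, GAPDH, POLR2A normalization) after 48 h chemical exposure of HepaRG cells in duplicate. Eight half-log concentrations, maximum 100 uM, 0.5% DMSO vehicle; bidirectional curve fitting against DMSO baseline.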

CYP3A5 (gene 1577) = experiment: LTEA_HepaRG_CYP3A5: Life Technologies and Expression Analysis (LTEA) Assay for CYP3A5 using HepaRG (AID 2283493)
Procedure, shortened: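 HepaRG cells, plated 48 h then in serum-free induction medium, dosed in duplicate for 48 h with eight half-log concentrations up to 100 uM in 0.5% DMSO. Gene mRNA by Fluidigm TaqMan qRT-PCR, normalized to ACTB, GAPDH, POLR2A.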

[7] = read-out: Fatty Acid-Binding Protein 1 (FABP1), FABP1 (gene 2168); experiment: LTEA_HepaRG_FABP1: Life Technologies and Expression Analysis (LTEA) Assay for Fatty Acid-Binding Protein 1 (FABP1) using HepaRG (AID 2283494)
Procedure, shortened: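 Differentiated human HepaRG cells were exposed in duplicate for 48 h in serum-free induction medium to 8-point half-log concentration series topping at 100 uM in 0.5% DMSO. FABP1 mRNA measured by TaqMan qRT-PCR, normalized to ACTB/GAPDH/POLR2A; bidirectional fit versus DMSO.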

[8] = read-out: Cytochrome P450 4A22 (Homo sapiens) (UniProt Q5TCH4); experiment: LTEA_HepaRG_CYP4A22: Life Technologies and Expression Analysis (LTEA) Assay for Cytochrome P450 4A22 (CYP4A22) using HepaRG (AID 2283495)
Procedure, shortened: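 Gene expression measured by qRT-PCR against three housekeeping genes (ACTB, GAPDH, POLR2A), with gain or loss fitted relative to 0.5% DMSO vehicle. HepaRG cultures received 48 h chemical treatment, top concentration 100 uM, half-log steps, duplicate wells.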

[9] = read-out: Cytochrome P450 7A1 (Homo sapiens) (UniProt P22680); experiment: LTEA_HepaRG_CYP7A1: Life Technologies and Expression Analysis (LTEA) Assay for Cytochrome P450 7A1 (CYP7A1) using HepaRG (AID 2283496)
Procedure, shortened: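 HepaRG cells plated 48 h, then switched to serum-free induction medium and exposed in duplicate for 48 h to 8-point half-log series from 100 uM in 0.5% DMSO. CYP7A1 mRNA by qRT-PCR (TaqMan), normalized to ACTB/GAPDH/POLR2A; bidirectional fit versus DMSO.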

[10] = read-out: Glutathione S-Transferase (GSTA2), GSTA2 (gene 2939); experiment: LTEA_HepaRG_GSTA2: Life Technologies and Expression Analysis (LTEA) Assay for Glutathione S-Transferase (GSTA2) using HepaRG (AID 2283497)
Procedure, shortened: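 Human HepaRG cells, plated 48 h, then exposed in serum-free induction medium for 48 h to eight half-log concentrations up to 100 uM in 0.5% DMSO, duplicate. GSTA2 mRNA by qRT-PCR, normalized to ACTB/GAPDH/POLR2A; bidirectional fit versus DMSO.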

[11] = read-out: Glutamate-cysteine ligase catalytic (GCLC), GCLC (gene 2729); experiment: LTEA_HepaRG_GCLC: Life Technologies and Expression Analysis (LTEA) Assay for Glutamate-cysteine ligase catalytic (GCLC) using HepaRG (AID 2283498)
Procedure, shortened: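 Differentiated human HepaRG cells, plated 48 h then switched to serum-free induction medium, were exposed in duplicate for 48 h to 8 half-log concentrations topping at 100 uM in 0.5% DMSO. GCLC mRNA was quantified by qRT-PCR against ACTB, GAPDH and POLR2A.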

[12] = read-out: growth arrest and DNA damage 45 (GADD45G), GADD45G (gene 10912); experiment: LTEA_HepaRG_GADD45G: Life Technologies and Expression Analysis (LTEA) Assay for growth arrest and DNA damage 45 (GADD45G) using HepaRG (AID 2283499)
Procedure, shortened: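 GADD45G transcript level by qRT-PCR (housekeeping-normalized: ACTB, GAPDH, POLR2A) after 48 h chemical treatment of a single HepaRG lot in serum-free induction medium; eight-point half-log series up to 100 uM in 0.5% DMSO, duplicates, up- or down-regulation scored.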

[13] = read-out: Glutamate-cysteine ligase regulatory (GCLM), GCLM (gene 2730); experiment: LTEA_HepaRG_GCLM: Life Technologies and Expression Analysis (LTEA) Assay for Glutamate-cysteine ligase regulatory (GCLM) using HepaRG (AID 2283500)
Procedure, shortened: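 Differentiated HepaRG cells exposed 48 h in serum-free induction medium to eight half-log concentrations up to 100 uM (0.5% DMSO). GCLM mRNA by TaqMan qRT-PCR, normalized to ACTB, GAPDH and POLR2A; bidirectional fit versus DMSO.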

[14] = read-out: Glutathione S-transferase M3 (GSTM3), GSTM3 (gene 2947); experiment: LTEA_HepaRG_GSTM3: Life Technologies and Expression Analysis (LTEA) Assay for Glutathione S-transferase M3 (GSTM3) using HepaRG (AID 2283501)
Procedure, shortened: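 GSTM3 transcript levels came from Fluidigm TaqMan qRT-PCR normalized to three housekeeping genes, fitted in both directions against DMSO. HepaRG cultures received chemicals for 48 h in serum-free induction medium (0.5% DMSO), 8 half-log concentrations up to 100 uM, duplicate.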

[15] = read-out: Hypoxia-inducible factor 1-alpha (Homo sapiens) (UniProt Q16665); experiment: LTEA_HepaRG_HIF1A: Life Technologies and Expression Analysis (LTEA) Assay for Hypoxia-inducible factor 1 (HIF1A) Trancription factor using HepaRG (AID 2283503)
Procedure, shortened: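 Differentiated HepaRG cells in serum-free induction medium exposed 48 h, in duplicate, to 8-point half-log series from 100 uM in 0.5% DMSO. HIF1A mRNA measured by TaqMan qRT-PCR, normalized to ACTB/GAPDH/POLR2A, fitted bidirectionally versus DMSO.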

[16] = read-out: 3-Hydroxy-3-Methylglutaryl-CoA Synthase 2 (HMGCS2), HMGCS2 (gene 3158); experiment: LTEA_HepaRG_HMGCS2: Life Technologies and Expression Analysis (LTEA) Assay for 3-Hydroxy-3-Methylglutaryl-CoA Synthase 2 (HMGCS2) using HepaRG (AID 2283504)
Procedure, shortened: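 Readout is HMGCS2 transcript by qRT-PCR, housekeeping-normalised (ACTB/GAPDH/POLR2A) and fitted bidirectionally against 0.5% DMSO. Differentiated HepaRG cells received chemicals 48 h, duplicate wells, eight half-log concentrations topping at 100 uM.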

HGF (gene 3082) = experiment: LTEA_HepaRG_HGF: Life Technologies and Expression Analysis (LTEA) Assay for Hepatocyte Growth Facto (HGF) using HepaRG (AID 2283505)
Procedure, shortened: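 HGF transcript was quantified by TaqMan qRT-PCR against three housekeeping genes after 48 h treatment of HepaRG cells. Exposure ran in duplicate over eight half-log steps topping at 100 uM in 0.5% DMSO vehicle.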

[17] = read-out: Heat shock 70 kDa protein 1 (HSPA1A), gene 3303; experiment: LTEA_HepaRG_HSPA1A: Life Technologies and Expression Analysis (LTEA) Assay for Heat shock 70 kDa protein 1 (HSPA1A) using HepaRG (AID 2283502)
Procedure, shortened: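 Human HepaRG cells in serum-free induction medium were exposed in duplicate for 48 h to 8 half-log concentrations, highest 100 uM, in 0.5% DMSO. HSPA1A mRNA read by TaqMan qRT-PCR, normalized to ACTB, GAPDH, POLR2A, fitted bidirectionally against DMSO.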

Measured: AC50

Cytochrome P450 3A7 (Homo sapiens), sequence (P24462 whole entry, looked up): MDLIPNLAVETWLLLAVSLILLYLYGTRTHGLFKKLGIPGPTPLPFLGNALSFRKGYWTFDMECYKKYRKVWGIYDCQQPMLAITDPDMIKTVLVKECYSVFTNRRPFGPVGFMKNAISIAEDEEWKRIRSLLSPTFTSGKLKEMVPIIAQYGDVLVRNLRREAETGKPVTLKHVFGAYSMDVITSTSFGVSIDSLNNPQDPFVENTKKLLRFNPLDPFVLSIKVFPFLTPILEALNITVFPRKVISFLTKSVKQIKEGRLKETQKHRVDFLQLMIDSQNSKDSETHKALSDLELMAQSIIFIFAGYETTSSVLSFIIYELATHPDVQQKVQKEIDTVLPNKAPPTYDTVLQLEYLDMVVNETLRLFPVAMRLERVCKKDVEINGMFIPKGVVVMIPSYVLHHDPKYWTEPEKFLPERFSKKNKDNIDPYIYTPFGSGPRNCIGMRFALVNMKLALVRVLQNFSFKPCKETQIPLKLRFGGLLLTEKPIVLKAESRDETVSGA
Hypoxia-inducible factor 1-alpha (Homo sapiens), sequence (Q16665 whole entry, looked up): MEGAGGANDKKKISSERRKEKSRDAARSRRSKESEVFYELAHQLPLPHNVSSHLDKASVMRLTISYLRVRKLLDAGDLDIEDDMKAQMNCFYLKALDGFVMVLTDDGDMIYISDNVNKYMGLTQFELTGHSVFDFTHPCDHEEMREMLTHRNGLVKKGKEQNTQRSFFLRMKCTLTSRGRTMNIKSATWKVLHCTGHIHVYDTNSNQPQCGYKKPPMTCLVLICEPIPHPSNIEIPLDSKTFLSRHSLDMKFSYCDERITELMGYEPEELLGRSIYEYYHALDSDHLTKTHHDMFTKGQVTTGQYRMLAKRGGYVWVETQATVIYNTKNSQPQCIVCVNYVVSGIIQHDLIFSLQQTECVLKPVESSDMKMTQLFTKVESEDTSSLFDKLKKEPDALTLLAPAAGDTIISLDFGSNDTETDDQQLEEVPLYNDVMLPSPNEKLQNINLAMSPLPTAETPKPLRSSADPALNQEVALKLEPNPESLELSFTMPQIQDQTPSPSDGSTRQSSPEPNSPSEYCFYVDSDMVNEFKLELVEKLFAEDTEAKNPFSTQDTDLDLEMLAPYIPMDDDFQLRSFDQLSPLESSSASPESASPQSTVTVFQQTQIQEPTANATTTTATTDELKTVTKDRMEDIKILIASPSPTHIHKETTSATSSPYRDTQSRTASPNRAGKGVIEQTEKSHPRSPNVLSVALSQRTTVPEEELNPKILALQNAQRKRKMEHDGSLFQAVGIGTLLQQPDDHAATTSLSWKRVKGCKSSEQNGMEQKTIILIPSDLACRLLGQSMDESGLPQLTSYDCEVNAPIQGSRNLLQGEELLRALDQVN
Cytochrome P450 3A4 (Homo sapiens), sequence (P08684 whole entry, looked up): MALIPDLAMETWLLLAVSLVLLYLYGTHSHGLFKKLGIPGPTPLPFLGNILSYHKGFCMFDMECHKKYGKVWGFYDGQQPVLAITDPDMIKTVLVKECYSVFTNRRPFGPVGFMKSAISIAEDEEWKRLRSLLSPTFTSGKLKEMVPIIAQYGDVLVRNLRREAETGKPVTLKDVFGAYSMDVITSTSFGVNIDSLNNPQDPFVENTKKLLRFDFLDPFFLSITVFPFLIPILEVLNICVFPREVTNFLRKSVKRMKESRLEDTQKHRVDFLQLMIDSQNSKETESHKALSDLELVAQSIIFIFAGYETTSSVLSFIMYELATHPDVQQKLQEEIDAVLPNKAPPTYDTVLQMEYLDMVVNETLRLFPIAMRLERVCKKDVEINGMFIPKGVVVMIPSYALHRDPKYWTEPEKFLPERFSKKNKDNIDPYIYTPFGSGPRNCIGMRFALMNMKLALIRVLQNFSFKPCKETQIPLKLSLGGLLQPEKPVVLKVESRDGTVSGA

CSc1ccc(Oc2ccc(S(N)(=O)=O)cc2CN(C)C)cc1C
active: CYP4A11 (gene 1579) 77.5 µM | [1] 14 µM | [2] 75.2 µM | [8] 85.1 µM | [12] 50 µM | [16] 63.9 µM
not listed: [17]
inactive: all other assays above

CCC(C)N(C)C(=O)c1cc2ccccc2c(-c2ccccc2Cl)n1 (stereo unspecified)
active: CYP4A11 (gene 1579) 15.4 µM | [1] 3.23 µM | [2] 46.6 µM | CYP3A5 (gene 1577) 31.8 µM | [7] 13 µM | [8] 13.1 µM | [12] 8.59 µM
not listed: [15] | [17]
inactive: all other assays above

C=CCCCCCCCCCCCC
not listed: [12]
inactive: all other assays above

CCCCCCCCCC[N+](C)(C)[O-]
inactive: all assays above
